# Experimental data reported in PubChem BioAssay.
# Molecular target: Albumin (Bos taurus) (UniProt P02769)
# Test: compounds binding labelled BSA control protein – biochemical, small-molecule microarray, Alexa647 label, 635/667 nm fluorescence, artefact control for SMM control protein annotation, profiling panel (AID 1118);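 further: score merges 667 nm emission intensity and signal-to-noise per printed compound spot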
# Conditions: BSA-A647 binding, fluorescence 635 nm, higher = more signal
# Sequence of Albumin (Bos taurus) (P02769 whole entry, looked up): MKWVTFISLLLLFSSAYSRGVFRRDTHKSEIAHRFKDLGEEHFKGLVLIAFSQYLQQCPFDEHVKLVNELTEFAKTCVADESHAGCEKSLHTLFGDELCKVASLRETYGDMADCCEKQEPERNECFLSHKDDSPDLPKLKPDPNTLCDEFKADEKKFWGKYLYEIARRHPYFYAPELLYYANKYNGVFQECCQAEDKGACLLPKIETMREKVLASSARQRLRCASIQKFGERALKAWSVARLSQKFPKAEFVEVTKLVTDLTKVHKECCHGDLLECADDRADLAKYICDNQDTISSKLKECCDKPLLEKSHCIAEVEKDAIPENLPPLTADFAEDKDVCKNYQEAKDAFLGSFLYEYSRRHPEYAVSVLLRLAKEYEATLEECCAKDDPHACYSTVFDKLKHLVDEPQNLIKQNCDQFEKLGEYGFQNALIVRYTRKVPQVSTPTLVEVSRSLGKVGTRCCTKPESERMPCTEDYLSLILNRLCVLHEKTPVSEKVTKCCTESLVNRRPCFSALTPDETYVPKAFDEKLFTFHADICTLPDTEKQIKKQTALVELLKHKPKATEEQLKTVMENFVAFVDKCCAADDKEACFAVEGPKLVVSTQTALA
row,Structure (SMILES),composite z-score
1,C=C(COC)/C(=C/C[C@H](OC(C)=O)c1ccc(CO)o1)c1cc(C(=O)OC)ccc1OC,0.424
2,O=C(NCCN1CCOCC1)C1N=C(c2ccc(OCCCO)cc2)N(c2ccccc2)O1 (stereo not given),0.439
3,COCCOC(=O)N1C(=O)[C@@]2(c3cc(C#CCCO)ccc31)[C@H](C(=O)N1CCCCCCC1)[C@H]1C(=O)O[C@H](c3ccccc3)[C@H](c3ccccc3)N1[C@@H]2c1ccc(OCCO)cc1,0.796
4,COc1cc(Br)cc(C(O)C2C=CC3C(=O)N(C)C(=O)C3N2N2CCCCC2)c1OC (stereo not given),0.435
5,C=C(C)[C@@H]1CC=C(C(O)C2C=CC3C(=O)N(C)C(=O)C3N2Nc2ccccc2)CC1 (stereo not given in full),0.203
6,O=C(N1CCCCC1)[C@]1(Cc2ccccc2)N=C(c2ccc(OCCCO)cc2)O[C@@H]1c1ccccc1,0.441
7,CC(C)c1ccc(NN2C(C(O)c3ccc(B(O)O)cc3)C=CC3C(=O)N(c4ccccc4)C(=O)C32)cc1 (stereo not given),0.958
8,C=CCNC(=O)[C@@H]1[C@H]2C(=O)O[C@H](c3ccccc3)[C@H](c3ccccc3)N2[C@H](c2ccccc2OCCO)[C@@]12C(=O)N(C(=O)OCCOC)c1ccccc12,0.236
9,CC(C)C(O)C1C=CC2C(=O)N(c3ccccc3)C(=O)C2N1Nc1ccc([N+](=O)[O-])cc1 (stereo not given),0.963
10,COC(=O)[C@@]1(Cc2ccc(OC)cc2)[C@@H]2C(=CC(=O)[C@H]2CC(=O)C(=O)N2CCCC2)CN1C(=O)c1ccccc1,0.826
11,COC(=O)[C@@]1(Cc2ccc(OC)cc2)[C@H]2c3cc(C(=O)N(C)C)n(Cc4ccc(S(C)(=O)=O)cc4)c3C[C@H]2CN1C(=O)c1ccccc1,0.49
12,COCCOC(=O)N1C(=O)[C@@]2(c3cc(C#CC4(O)CCCCCC4)ccc31)[C@H](c1ccc(OCCO)cc1)N1[C@H](c3ccccc3)[C@H](c3ccccc3)OC(=O)[C@H]1[C@@H]2C(=O)N1CCN(c2ncccn2)CC1,0.716
13,COc1ccc(C#Cc2ccc3c(c2)[C@]2(C(=O)N3)[C@H](C(=O)Nc3nc4ccccc4s3)[C@H]3C(=O)O[C@H](c4ccccc4)[C@H](c4ccccc4)N3[C@@H]2c2ccc(O)cc2)cc1,0.835
14,OCCCC1=CC(c2cccs2)N(Cc2cc3c(cc2Br)OCO3)CC1 (stereo not given),0.252
15,CCN(CC)c1ccc(N2CC=CC34O[C@@H]5C=CCCOC(=O)C5[C@H]3C(=O)N(CCCCCCO)[C@@H]4C2=O)cc1 (stereo not given in full),0.254
16,CCCCCN1CC=CC23O[C@@H]4/C=C\CCC(C)OC(=O)C4[C@H]2C(=O)N(C(C)CO)[C@@H]3C1=O (stereo not given in full),-0.671
17,CC(C)OC(=O)C=C1C[C@@H](c2ccccn2)O[C@@H](c2ccccn2)O1,-0.47
18,C=CCOC(=O)[C@H]1[C@@H]2C(=O)O[C@@H](c3ccccc3)[C@@H](c3ccccc3)N2[C@@H](c2ccc(OCCOC(=O)[C@@H]3C[C@@H]4C(=O)N[C@@H](CCCCNC(C)=O)C(=O)N4[C@@H]3c3ccc(O)cc3)cc2)[C@]12C(=O)Nc1ccccc12,-0.729

row,Structure (SMILES),composite z-score
1,Cc1nc2cc(Br)ccc2c(=O)o1,0.367
2,C=CCOC(=O)[C@H]1[C@@H]2C(=O)O[C@@H](c3ccccc3)[C@@H](c3ccccc3)N2[C@@H](c2ccc(OCCOC(=O)[C@H]3C[C@H]4C(=O)N[C@@H](CCCCNC(C)=O)C(=O)N4[C@H]3c3ccc(O)cc3)cc2)[C@]12C(=O)Nc1ccc(I)cc12,-0.0312
3,C=C[C@@H](COC(=O)OC(C)(C)C)N(Cc1ccc(OC)cc1)S(=O)(=O)c1ccc(Br)cc1,-0.0125
4,COc1ccc([Si](C)(C)[C@H]2[C@H](CCO)O[C@@]3(C(=O)N(Cc4ccc(N(C=O)c5ccccc5)cc4)c4ccccc43)[C@@H]2C)cc1,0.598
5,COCCOC(=O)N1C(=O)[C@@]2(c3cc(C#Cc4ccc(OC)cc4)ccc31)[C@H](c1ccc(OCCO)cc1)N1[C@H](c3ccccc3)[C@H](c3ccccc3)OC(=O)[C@H]1[C@@H]2C(=O)N1CCN(c2ncccn2)CC1,-0.701
6,COc1ccc(C#Cc2ccc3c(c2)[C@]2(C(=O)N3)[C@H](c3ccccc3OCCO)N3[C@H](c4ccccc4)[C@H](c4ccccc4)OC(=O)[C@H]3[C@@H]2C(=O)Nc2nc3ccccc3s2)cc1,0.187
7,CCCC[C@@H]1C[C@H]1[C@@H](NC(=O)C(C)(C)C)c1ccc(C(F)(F)F)cc1,0.315
8,COC(=O)C(CC#Cc1ccc2c(c1)[C@]1(C(=O)N2)[C@H](c2ccc(OCCO)cc2)N2[C@H](c3ccccc3)[C@H](c3ccccc3)OC(=O)[C@H]2[C@@H]1C(=O)Nc1nc2ccccc2s1)C(=O)OC,0.959
9,COc1ccc(CCNC(=O)[C@@]2(Sc3ccc(C)cc3)CC(=O)N(C(C)C)[C@@H]2c2ccc(CO)cc2I)cc1,-0.235
10,COC(=O)[C@@]1(Cc2ccc(F)cc2)[C@H]2c3cc(C(=O)N4CCCC4)n(Cc4ccc(S(C)(=O)=O)cc4)c3C[C@H]2CN1C(=O)c1ccccc1,1.08
11,O=C1c2ccccc2[C@](Cc2ccccc2I)(C(=O)NCCN2CCOCC2)[C@H](c2ccc(CO)cc2)N1C1CCCCC1,0.55
12,COC(=O)[C@@]1(CCS(=O)(=O)c2ccccc2)N=C(c2ccc(OCCCO)cc2)O[C@H]1c1ccccc1CN=[N+]=[N-],-0.307
13,COCCOC(=O)N1C(=O)[C@@]2(c3cc(C#CCNC(N)=O)ccc31)[C@H](C(=O)Nc1nc3ccccc3s1)[C@H]1C(=O)O[C@H](c3ccccc3)[C@H](c3ccccc3)N1[C@@H]2c1ccc(OCCO)cc1,-0.28
14,CC(C)NC(=O)[C@@H]1c2ccccc2C(=O)N(C2Cc3ccccc3C2)[C@H]1c1ccc(CO)cc1,0.416
15,CC(C)=CCCC(C)=CC(O)C1C=CC2C(=O)N(C)C(=O)C2N1Nc1ccccc1 (stereo not given),0.919
16,[N-]=[N+]=NCc1ccccc1C[C@]1(C(=O)N2CCCCC2)N=C(c2ccc(OCCCO)cc2)O[C@H]1c1ccccc1N=[N+]=[N-],0.836
17,CCOC(=O)C[C@H]1[C@H](OC(=O)c2ccc(C(=O)c3ccccc3)cc2)[C@@H](NC(=O)CC(C)C)c2cc(OCCCO)ccc2N1C(=O)c1ccc2ccccc2n1,0.577
